Screens: PubChem, National Center for Advancing Translational Sciences (NCATS)
ATXN viability = Viability Counterscreen for Primary qHTS for Inhibitors of ATXN expression. hit rate 0.49% among 400,000. S2 cells (HEK-293 line with an ATXN2-luciferase reporter) viability, CellTiter-Fluor protease fluorescence, 24 h. Potency, µM (top dose mostly 56.7 µM), hits mostly cytotoxic. AID 651635, 2014; note: nearly all actives have a fitted effect of over 40% in size
ATXN2 expr inh = Primary qHTS for Inhibitors of ATXN expression | hit rate 0.72% among 360,000 | HEK-293 ATXN2-luciferase reporter, luminescence, 24 h | Potency, µM (series often up to 57 µM), usual class: inhibitors; note: nearly all actives have a fitted effect of over 55% in size
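ATXN2-luciferase reporter cells (luciferase flanked by upstream and downstream ATXN2 gene portions) were treated 24 h at 37 °C with compounds at up to 57 uM. SteadyGlo luminescence gave expression; GF-AFC fluorescence gave viability.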
TGFb inhibitor = qHTS for Inhibitors of TGF-b; Potency, µM (series often up to 46.1 µM), actives largely listed as inhibitors; AID 588855, 2011; hit rate 1.2% among 410,000; HepG2 CAGA-GFP TGF-b/SMAD3 reporter, GFP fluorescence, 18 h; TGF-beta stimulated, 500 pg/mL final; note: nearly all actives have a fitted effect of over 65% in size
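Smad-responsive CAGA-GFP expression was quantified in HEPG2 cells exposed to compounds and 500 pg/mL final TGF-beta for 18 h at 37 degrees C; unstimulated wells defined full inhibition.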
IL-1B inflam inh = qHTS for Inhibitors of Inflammasome Signaling: IL-1-beta AlphaLISA Primary Screen; THP-1 LPS/ATP IL-1B secretion, AlphaLISA, 16 h; active compounds read low; activity change, % at 57.5 µM; hit rate 4.7% among 360,000; AID 743279, 2014; in the data active = activity change below about -50%; inconclusive = mostly about -30% to -49%
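THP-1 cells pretreated 1 hr with compounds (up to 57.5 uM final), then stimulated with LPS (250 ng/mL final) plus ATP (1.25 mM final); secreted IL-1B measured by AlphaLISA after 16 hr, decreased signal indicating inhibition.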
HepG2 tox = qHTS for Inhibitors of TGF-b: Cytotox Counterscreen; HepG2 CAGA-GFP viability, ATP luminescence, 18 h; Potency, µM (top dose mostly 46.1 µM), hits mostly cytotoxic; hit rate 0.76% among 410,000; AID 588856, 2011
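HepG2 CAGA-GFP cells (1000/well, DMEM with 1% FBS) received compound, then TGF-beta at 500 pg/mL final, and were incubated 18 hours at 37 degrees C. Viability was read by CellTiter-Glo luminescence. Media-only wells were set as complete cell-killing and DMSO as no toxicity.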
Each line names hits and unclear results; the compound was inactive in the other large screens; ! = not confirmed by another sample. Compounds with a hit are over-represented: about 5.7% of the library has one in this group of screens. Unless noted, calls come from the whole dose curve; as a rule, active = well fitted curve in the direction sought with a large enough effect; inconclusive = small, poorly fitted or top-dose-only effect, or another doubt; inactive = no such curve, though single readings can be large; an effect the other way counts as inactive or inconclusive.

C=CCNC(=O)/C(C#N)=C/c1ccccc1[N+](=O)[O-]	IL-1B inflam inh -62.0
CC(C)Oc1ccc(CNC(=O)C2CCN(C(=O)N3CCOc4ccc(Cl)cc43)CC2)cc1	TGFb inhibitor inconclusive (no result: ATXN viability, ATXN2 expr inh, IL-1B inflam inh)
CCN(CC)C(=O)[C@H]1C[C@H](CC(=O)NCc2ccc(OC)c(OC)c2)C(=O)N2CCc3c([nH]c4cc(-c5ccco5)ccc34)[C@]12C	ATXN viability inconclusive, ATXN2 expr inh inconclusive, TGFb inhibitor 12.6µM
C[C@@H]1[C@H](c2ccccc2)OCCS(=O)(=O)N1Cc1ccccc1F	none (no result: ATXN viability, ATXN2 expr inh, IL-1B inflam inh)
CCCCNC(=O)c1ccc2nc(CC)c(N(C)Cc3cccs3)n2c1	ATXN viability inconclusive, IL-1B inflam inh -74.0
CCOC(=O)c1ccc(N2C(=O)c3n[nH]c(-c4ccco4)c3C2c2cccc(O)c2)cc1 (stereo unspecified)	ATXN viability inconclusive, ATXN2 expr inh inconclusive, TGFb inhibitor 12.6µM, HepG2 tox 22.4µM (no result: IL-1B inflam inh)
COc1ccc(C(=O)N2CCCc3ccccc32)cc1Br	ATXN viability 0.22µM
O=C(COC(=O)c1ccco1)Nc1ccccc1[N+](=O)[O-]	none
Nc1c(Cl)c(Cl)nc(C(=O)OCC(=O)NCc2ccccc2)c1Cl	none (no result: ATXN viability, ATXN2 expr inh)
CN(C)CCOC(c1ccc(Cl)cc1)c1ccccn1 (stereo unspecified)	none
Cc1oc2ccc(O)c(CN3CCCC(C)C3)c2c1C(=O)Nc1ccccc1 (stereo unspecified)	none (no result: IL-1B inflam inh)
C=C(C)C(=O)OC1(C(F)(F)F)Oc2cc(C)ccc2NC1=O (stereo unspecified)	TGFb inhibitor inconclusive, IL-1B inflam inh -72.9
O=C(O)CC(Cc1ccccc1)c1ccc2c(c1)OCO2 (stereo unspecified)	none
COc1ccc(C(=O)c2ccccc2)cc1Br	IL-1B inflam inh -53
COc1ccc2c(c1)C1NC(=S)NC(C)(O2)C1C(=O)Nc1ccc(C)cc1C (stereo unspecified)	IL-1B inflam inh -56
Cc1nn(-c2ccc(N3CCCC3)nn2)c(C)c1CCC(=O)Nc1ccc(F)cc1F	none (no result: ATXN viability, ATXN2 expr inh, IL-1B inflam inh)
O=C(Nc1nc(-c2ccc(Br)cc2)ns1)c1ccc(F)cc1	none (no result: ATXN viability, ATXN2 expr inh, IL-1B inflam inh)
Cc1ccccc1SCC(=O)Nc1cc(C(F)(F)F)ccc1N1CCOCC1	TGFb inhibitor inconclusive, IL-1B inflam inh -69.7
CCOc1cc(C)nc(NCCc2ccc(OC)c(OC)c2)n1	ATXN viability inconclusive, IL-1B inflam inh -56.7
COc1ccc(O)c(-c2cc(-c3ccc(F)cc3)n[nH]2)c1	TGFb inhibitor inconclusive, IL-1B inflam inh -51
O=C(CSc1nc(C2CC2)nc2ccccc12)Nc1ccccc1	IL-1B inflam inh -61
Cc1cc(C)c(C)c(S(=O)(=O)N2CCC(C(=O)N3CC(C)CC(C)C3)CC2)c1C (stereo unspecified)	IL-1B inflam inh -74.7
O=C(O)CCn1cnc2onc(-c3ccccc3Cl)c2c1=O	none (no result: IL-1B inflam inh)
COc1ccccc1NC(=O)c1nc(SCc2ccc(F)cc2)ncc1Cl	none (no result: ATXN viability, ATXN2 expr inh, IL-1B inflam inh)
Cc1ccccc1OCC(=O)Nc1cccc(C(=O)O)c1	ATXN2 expr inh 0.168µM
O/N=C(/c1ccccc1)c1cc2cc(Br)cc(Br)c2o1	IL-1B inflam inh -85
CCCC(=O)C1=C(c2ccc(C)c(C)c2)N(C(=O)CCC)n2c(CC)nnc2S1	none (no result: ATXN viability, ATXN2 expr inh, IL-1B inflam inh)
COc1cccc(CN2C(=O)NC(C)(C3CCN(Cc4cc(F)cc(F)c4)CC3)C2=O)c1OC (stereo unspecified)	none (no result: ATXN2 expr inh, TGFb inhibitor, IL-1B inflam inh, HepG2 tox)
C=CC(=O)Nc1ccc(Nc2nc(NC3CCC(N(C)C)CC3)nc3c2ncn3C(C)C)cc1 (stereo unspecified)	ATXN viability 1.8µM, ATXN2 expr inh inconclusive, TGFb inhibitor 0.63µM, IL-1B inflam inh -109
CCCCNC(=O)c1onc(CSc2cccc(OC)c2)c1C(=O)NCCCC	TGFb inhibitor inconclusive, IL-1B inflam inh inconclusive
Cc1ccc(OCCCCCN2CCOCC2)cc1	none
COc1ccccc1CN(Cc1nc2ccccc2c(=O)[nH]1)C(=O)Nc1cccc(C)c1	TGFb inhibitor inconclusive, HepG2 tox 8.9µM
COCC1CCCN(Cc2ccc3c(c2)CN(C(=O)c2cnn(C(C)C)c2)CCO3)C1 (stereo unspecified)	none (no result: ATXN2 expr inh, TGFb inhibitor, IL-1B inflam inh, HepG2 tox)
COc1ccc(/C=N/OCC(=O)Nc2nc3ccccc3s2)cc1OC	TGFb inhibitor inconclusive, IL-1B inflam inh -50.3
COc1ccccc1NC(=O)CSC1=Nc2ccccc2C2=NC(CCC(=O)NCc3cccs3)C(=O)N12 (stereo unspecified)	none (no result: ATXN viability, ATXN2 expr inh, IL-1B inflam inh)
Cc1ccc(C)c(NC(=O)CSc2nc3nc(-c4cccs4)cc(C(F)(F)F)c3c(=O)[nH]2)c1	TGFb inhibitor 16µM
O=C(O)c1cccc(-c2nnn(Cc3ccccc3Cl)n2)c1	ATXN2 expr inh 11.2µM
COc1ccc(C(=O)CSc2nnc(CCc3ccccc3)n2-c2ccccc2)cc1	ATXN2 expr inh inconclusive
Cc1ccccc1NCc1nc2ccccc2n1CCOc1ccccc1	ATXN viability inconclusive, TGFb inhibitor 14µM (no result: IL-1B inflam inh)
Cc1ccccc1CNC(=O)c1cc2cc(S(=O)(=O)N3CCCCC3)ccc2n1C	none (no result: ATXN viability, ATXN2 expr inh, IL-1B inflam inh)
COC(=O)c1c(Oc2ccc(C(C)=O)cc2)nnc(-c2ccccc2)c1-c1ccccc1	ATXN viability inconclusive, ATXN2 expr inh inconclusive, TGFb inhibitor inconclusive (no result: IL-1B inflam inh)
O=C1OCC2=C1C(c1ccc(F)cc1)c1cc3c(cc1N2)OCO3 (stereo unspecified)	ATXN viability inconclusive, ATXN2 expr inh inconclusive, TGFb inhibitor inconclusive
CC1CCc2nc(NC(=O)Nc3ccc4c(c3)OCO4)sc2C1 (stereo unspecified)	IL-1B inflam inh -75.4
Cc1ccc(O)c(-c2cc(-c3cccc(F)c3)n[nH]2)c1	TGFb inhibitor 22µM
CCc1sc(C(C2C(=O)CC(C)(C)CC2=O)C2C(=O)CC(C)(C)CC2=O)cc1[N+](=O)[O-]	TGFb inhibitor inconclusive, IL-1B inflam inh -247.5 (no result: ATXN2 expr inh)
Cc1nc2ccccc2n1C1CCN(CC(=O)Nc2ccccc2Br)CC1	ATXN viability inconclusive, ATXN2 expr inh inconclusive, TGFb inhibitor inconclusive, IL-1B inflam inh -51.2
COc1cc(-c2cc(OC)c3c(C)oc(C)c3c(=O)c2)ccc1OC(=O)c1ccccc1C	none (no result: ATXN viability, ATXN2 expr inh, IL-1B inflam inh)
N#CC(C#N)=C1SC(=Nc2ccccc2)C(=Nc2ccccc2)N1c1ccccc1	ATXN viability 26.7µM, ATXN2 expr inh 26.7µM
COc1ccc(C(OCC(O)CNC(C)c2ccccc2)c2ccc(OC)cc2)cc1 (stereo unspecified)	TGFb inhibitor inconclusive, IL-1B inflam inh -98
CCOC(=O)N1CCC(c2cc(=O)n3[nH]c(C)c(-c4ccc(F)cc4)c3n2)CC1	ATXN2 expr inh 31.6µM
COc1ccc(Cl)cc1NC(=O)Cn1cnc2c1c(=O)n(C)c(=O)n2C	TGFb inhibitor inconclusive (no result: IL-1B inflam inh)
